Results reported in PubChem BioAssay.
Active and inactive are the calls of the source.

Assays:
[1] = tested on: Plasmodium falciparum Sir2 (PF13_0152, Sir2A); experiment: Plasmodium falciparum Sir2A binding compounds – biochemical, small-molecule microarray, 635 nm fluorescence, primary screen (AID 1098); details: fluorescence 635 nm, higher = more signal;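 note: score merges spot fluorescence intensity with its signal-to-noise ratio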
[2] = probe aDKK1 binding to arrayed compounds – biochemical, biotinylated probe, 635/667 nm fluorescence, primary screen (AID 1099); details: small-molecule microarray, higher = more signal;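 note: score merges 667nm spot fluorescence with signal to noise across triplicate slides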
[3] = probe aCHRDL2 binding to arrayed compounds – biochemical, biotinylated probe, 635/667 nm fluorescence, primary screen (AID 1100); details: small-molecule microarray, higher = more signal
[4] = change in splice reporter luminescence, either direction, cell-based, HEK293, spliceosome inhibition project, primary screen (AID 1101); details: HEK293 splicing luciferase reporter, 24 h, higher = more signal, called active from +8 up or from −8 down;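 note: HEK293 cells carrying a splicing-competent luciferase reporter gene; test concentration not given here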
[5] = target: Fibroblast growth factor 10 (Homo sapiens) (UniProt O15520); experiment: compounds binding fibroblast growth factor 10 – biochemical, small-molecule microarray, 635 nm fluorescence, primary screen (AID 1102); details: FGF10 binding, fluorescence 635 nm, higher = more signal
[6] = tested on: glycogen synthase kinase-3 (GSK3A per assay name; protocol says GSK3B); experiment: compounds binding glycogen synthase kinase-3 – biochemical, small-molecule microarray, 635 nm fluorescence, GSK3A, primary screen (AID 1103); details: fluorescence 635 nm, higher = more signal; note: the record names both GSK3A and GSK3B
[7] = target: Epidermal growth factor receptor (Homo sapiens) (UniProt P00533); experiment: compounds binding epidermal growth factor receptor – biochemical, small-molecule microarray, 635 nm fluorescence, primary screen (AID 1104); details: EGFR binding, higher = more signal;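 note: score merges 667 nm emission intensity with spot signal to noise over triplicate slides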
[8] = target: Follistatin-related protein 3 (Homo sapiens) (UniProt O95633); experiment: compounds binding follistatin-related protein 3 – biochemical, small-molecule microarray, 635 nm fluorescence, primary screen (AID 1105); details: FSTL3 binding, higher = more signal;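 note: score merges emission near 667 nm and signal to noise per printed spot across three slides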
[9] = target: Dickkopf-related protein 1 (Homo sapiens) (UniProt O94907); experiment: small molecules binding DKK1 protein – biochemical, small-molecule microarray, 635 nm fluorescence scan, primary screen (AID 1106); details: higher = more signal;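 note: score merges emission near 667 nm with signal to noise over three replicate slides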
[10] = tested on: Inhibin beta A chain (activin A); experiment: small molecules binding activin A – biochemical, small-molecule microarray, 635 nm fluorescence scan, primary screen (AID 1107); details: INHBA, higher = more signal;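 note: mouse activin A protein probed at 4.33 µg/mL on printed slides; score merges bound-protein fluorescence near 667 nm with spot signal-to-noise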
[11] = tested on: Human papillomavirus type 1a protein E7 (residues 44-93); experiment: small molecules binding HPV E7 44-93 – biochemical, small-molecule microarray, residues 44-93, 635 nm fluorescence, primary screen (AID 1108); details: fluorescence 635 nm, higher = more signal;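 note: E7 fragment applied at 1 µg/mL in TBST for 1 h at 4 C; score combines spot fluorescence with its signal to noise ratio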
[12] = hepatitis C replication reporter changes, two-sided – Huh7 cells, luciferase reporter, HCV replication inhibitor project, primary screen (AID 1109); details: Huh7 HCV replicon luciferase reporter, 48 h; higher = more signal;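 note: huh7 hepatoma cells harbouring a luciferase neomycin HCV replicon reporter; luciferase luminescence as measure of HCV replicon replication; test concentration not given here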
[13] = target: Left-right determination factor 2 (Homo sapiens) (UniProt O00292); experiment: small molecules binding LEFTY2 protein – biochemical, small-molecule microarray, 635 nm fluorescence scan, primary screen (AID 1110); details: higher = more signal
[14] = target: Calmodulin-1 (Homo sapiens) (UniProt P0DP23); experiment: small molecules binding calmodulin-1 with EGTA – biochemical, small-molecule microarray, Cy5-labelled CALM1, profiling panel (AID 1111); details: Cy5-CALM1 binding fluorescence, higher = more signal;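 note: labelled calmodulin applied in Tris saline Tween buffer holding calcium plus EGTA and DTT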
[15] = target: Calmodulin-1 (Homo sapiens) (UniProt P0DP23); experiment: small molecules binding Ca-loaded calmodulin-1 – biochemical, small-molecule microarray, Cy5-labelled CALM1, plus calcium, artefact control for SMM control-protein annotation, profiling panel (AID 1112); details: Cy5-CALM1 binding fluorescence, higher = more signal;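 note: score merges spot fluorescence with signal to noise from triplicate slides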
[16] = probe aWnt5a binding to arrayed compounds – biochemical, biotinylated probe, 635/667 nm fluorescence, primary screen (AID 1113); details: small-molecule microarray, higher = more signal;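 note: score merges 667 nm fluorescence intensity with signal-to-noise per printed feature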
[17] = probe aShh binding to arrayed compounds – biochemical, biotinylated probe, 635/667 nm fluorescence, primary screen (AID 1114); details: small-molecule microarray, higher = more signal;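 note: probe is biotin-labelled aShh protein from a stem cell growth factor screen; measures binding of labelled protein to compounds printed on the slide; score merges feature fluorescence at 667 nm with signal-to-noise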
[18] = probe aNog binding to arrayed compounds – biochemical, biotinylated probe, 635/667 nm fluorescence, primary screen (AID 1115); details: small-molecule microarray, higher = more signal;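 note: probe is biotinylated aNog protein used at 0.15 µg/mL for 1 h at 4 C; z-score combines 667 nm fluorescence of each spot with its signal to noise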
[19] = target: Torsin-1A-interacting protein 1 (Homo sapiens) (UniProt Q5JTV8); experiment: compound microarray binding of lysate hLAP1 – cell lysate, small-molecule microarray, COS7 lysate, 635/667 nm fluorescence, primary screen (AID 1116); details: 635 nm fluorescence, higher = more signal
[20] = target: Alpha-bungarotoxin (Bungarus multicinctus) (UniProt P60615); experiment: compounds binding labelled alpha-BTX control protein – biochemical, small-molecule microarray, Alexa647 label, 635/667 nm fluorescence, artefact control for SMM control protein annotation, profiling panel (AID 1117); details: alpha-BTX-A647 binding fluorescence, higher = more signal
Alpha-bungarotoxin (Bungarus multicinctus), sequence (P60615 whole entry, looked up): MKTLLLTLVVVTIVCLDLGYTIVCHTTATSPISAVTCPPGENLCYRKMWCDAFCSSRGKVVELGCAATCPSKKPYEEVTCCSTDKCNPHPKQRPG

Dickkopf-related protein 1 (Homo sapiens), sequence (O94907 whole entry, looked up): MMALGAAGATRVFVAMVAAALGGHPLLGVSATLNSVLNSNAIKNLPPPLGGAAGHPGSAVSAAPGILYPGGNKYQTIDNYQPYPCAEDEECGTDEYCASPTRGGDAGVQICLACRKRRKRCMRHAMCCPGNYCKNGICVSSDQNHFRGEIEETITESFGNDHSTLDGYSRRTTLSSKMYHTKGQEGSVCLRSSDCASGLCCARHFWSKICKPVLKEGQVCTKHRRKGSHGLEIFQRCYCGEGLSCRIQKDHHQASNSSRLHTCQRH
Torsin-1A-interacting protein 1 (Homo sapiens), sequence (Q5JTV8 whole entry, looked up): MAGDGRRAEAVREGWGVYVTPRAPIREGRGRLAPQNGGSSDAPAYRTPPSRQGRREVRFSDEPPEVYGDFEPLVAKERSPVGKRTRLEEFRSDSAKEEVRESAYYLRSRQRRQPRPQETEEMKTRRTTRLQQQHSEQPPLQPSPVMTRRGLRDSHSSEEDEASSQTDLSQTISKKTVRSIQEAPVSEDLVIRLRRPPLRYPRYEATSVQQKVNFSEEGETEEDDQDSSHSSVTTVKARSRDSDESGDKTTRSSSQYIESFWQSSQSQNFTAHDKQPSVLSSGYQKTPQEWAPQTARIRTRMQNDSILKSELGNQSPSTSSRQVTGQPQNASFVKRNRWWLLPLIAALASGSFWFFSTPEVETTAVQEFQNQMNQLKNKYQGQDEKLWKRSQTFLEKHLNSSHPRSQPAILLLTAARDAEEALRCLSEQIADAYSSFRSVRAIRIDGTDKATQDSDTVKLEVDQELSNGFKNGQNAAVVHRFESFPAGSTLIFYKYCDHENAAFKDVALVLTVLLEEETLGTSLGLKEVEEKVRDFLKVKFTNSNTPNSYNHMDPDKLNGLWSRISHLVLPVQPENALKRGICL
Fibroblast growth factor 10 (Homo sapiens), sequence (O15520 whole entry, looked up): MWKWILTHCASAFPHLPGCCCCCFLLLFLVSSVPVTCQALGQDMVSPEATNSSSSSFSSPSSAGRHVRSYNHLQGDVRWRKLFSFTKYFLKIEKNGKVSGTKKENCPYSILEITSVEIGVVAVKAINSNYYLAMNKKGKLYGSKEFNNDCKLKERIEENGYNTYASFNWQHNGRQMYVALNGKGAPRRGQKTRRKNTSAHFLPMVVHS
Epidermal growth factor receptor (Homo sapiens), sequence (P00533 whole entry, looked up): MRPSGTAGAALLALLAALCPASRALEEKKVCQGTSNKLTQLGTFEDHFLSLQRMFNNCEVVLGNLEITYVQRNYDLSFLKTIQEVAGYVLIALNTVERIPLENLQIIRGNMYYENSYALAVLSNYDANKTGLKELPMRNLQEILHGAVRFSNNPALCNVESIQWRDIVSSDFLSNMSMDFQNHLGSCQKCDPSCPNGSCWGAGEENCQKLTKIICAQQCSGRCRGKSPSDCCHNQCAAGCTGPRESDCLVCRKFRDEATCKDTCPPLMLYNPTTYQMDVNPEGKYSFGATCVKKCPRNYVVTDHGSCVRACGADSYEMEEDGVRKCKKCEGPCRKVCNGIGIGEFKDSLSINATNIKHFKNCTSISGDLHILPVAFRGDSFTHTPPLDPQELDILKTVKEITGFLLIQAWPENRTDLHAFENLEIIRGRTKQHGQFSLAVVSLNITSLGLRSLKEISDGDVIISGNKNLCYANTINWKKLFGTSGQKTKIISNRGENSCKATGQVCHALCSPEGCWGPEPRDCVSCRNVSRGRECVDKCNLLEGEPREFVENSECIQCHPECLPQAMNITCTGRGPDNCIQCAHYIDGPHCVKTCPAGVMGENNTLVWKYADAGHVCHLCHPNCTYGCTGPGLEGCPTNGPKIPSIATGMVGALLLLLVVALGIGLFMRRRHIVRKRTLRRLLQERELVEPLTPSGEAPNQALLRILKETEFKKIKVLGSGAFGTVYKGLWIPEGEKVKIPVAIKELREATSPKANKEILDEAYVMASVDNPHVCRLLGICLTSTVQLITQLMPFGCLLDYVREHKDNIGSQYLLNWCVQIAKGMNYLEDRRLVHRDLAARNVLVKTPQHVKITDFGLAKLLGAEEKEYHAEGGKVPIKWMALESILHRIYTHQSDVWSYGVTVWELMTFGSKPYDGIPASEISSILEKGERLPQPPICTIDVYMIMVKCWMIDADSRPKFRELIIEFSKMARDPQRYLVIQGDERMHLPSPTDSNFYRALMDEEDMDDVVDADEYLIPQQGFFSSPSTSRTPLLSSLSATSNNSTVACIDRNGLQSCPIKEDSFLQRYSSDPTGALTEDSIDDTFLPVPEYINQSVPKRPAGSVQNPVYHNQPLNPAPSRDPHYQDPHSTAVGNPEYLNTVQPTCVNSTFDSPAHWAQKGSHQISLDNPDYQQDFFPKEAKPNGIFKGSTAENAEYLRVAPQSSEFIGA
Left-right determination factor 2 (Homo sapiens), sequence (O00292 whole entry, looked up): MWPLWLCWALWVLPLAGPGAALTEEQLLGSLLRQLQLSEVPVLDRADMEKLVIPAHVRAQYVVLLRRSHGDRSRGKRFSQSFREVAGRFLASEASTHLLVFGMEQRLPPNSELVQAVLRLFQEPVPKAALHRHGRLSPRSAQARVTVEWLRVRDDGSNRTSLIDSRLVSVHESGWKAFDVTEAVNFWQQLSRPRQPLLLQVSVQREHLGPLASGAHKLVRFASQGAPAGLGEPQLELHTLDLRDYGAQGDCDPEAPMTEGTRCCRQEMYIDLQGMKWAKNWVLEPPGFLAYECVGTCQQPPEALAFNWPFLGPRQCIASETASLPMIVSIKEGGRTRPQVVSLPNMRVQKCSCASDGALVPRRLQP
Follistatin-related protein 3 (Homo sapiens), sequence (O95633 whole entry, looked up): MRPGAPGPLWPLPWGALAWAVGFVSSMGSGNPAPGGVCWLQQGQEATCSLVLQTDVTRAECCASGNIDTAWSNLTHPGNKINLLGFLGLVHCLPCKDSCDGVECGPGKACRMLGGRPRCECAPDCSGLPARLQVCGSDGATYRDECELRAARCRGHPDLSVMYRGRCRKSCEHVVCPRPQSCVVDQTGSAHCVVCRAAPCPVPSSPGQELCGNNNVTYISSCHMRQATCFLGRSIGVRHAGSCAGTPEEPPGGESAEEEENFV

| Compound | composite z-score [1] | composite z-score [2] | composite z-score [3] | z-score [4] | composite z-score [5] | composite z-score [6] | composite z-score [7] | composite z-score [8] | composite z-score [9] | composite z-score [10] | composite z-score [11] | z-score [12] | composite z-score [13] | composite z-score [14] | composite z-score [15] | composite z-score [16] | composite z-score [17] | composite z-score [18] | composite z-score [19] | composite z-score [20] |
| --- | --- | --- | --- | --- | --- | --- | --- | --- | --- | --- | --- | --- | --- | --- | --- | --- | --- | --- | --- | --- |
| C=CCOC(=O)[C@H]1[C@@H]2C(=O)O[C@@H](c3ccccc3)[C@@H](c3ccccc3)N2[C@@H](c2ccc(OCCOC(=O)[C@@H]3C[C@@H]4C(=O)N[C@@H](CCCCNC(C)=O)C(=O)N4[C@@H]3c3ccc(O)cc3)cc2)[C@]12C(=O)Nc1ccc(I)cc12 | 0.95 | 0.0153 | 0.127 | -0.151 (inactive) | 1.33 | 1.27 | 1.08 | 1.3 | 0.789 | 0.732 | 1.37 | -1.14 | 0.637 | 0.48 | -0.215 | -0.0519 | 0.131 | 0.381 | 1.65 | 1.78 |
| NC(=O)NCC#Cc1ccc2c(c1)[C@]1(C(=O)N2)[C@H](C(=O)NC[C@H](O)c2ccccc2)[C@H]2C(=O)O[C@H](c3ccccc3)[C@H](c3ccccc3)N2[C@@H]1c1ccc(OCCO)cc1 | 0.0395 | 0.72 | 0.879 | 0.822 (inactive) | 0.566 | 0.0382 | -0.464 | 0.0489 | -0.246 | 1.04 | 1.25 | -1.22 | -0.461 | 0.616 | 0.541 | -0.143 | -0.0769 | -0.418 | 0.863 | 1.43 |
| C=CCC(OC(C)=O)[C@@H]1[C@@H](N(Cc2ccc(-c3ccccc3)cc2)C(=O)Cc2ccc(F)cc2)c2cc(OCCCO)ccc2N1C(=O)Cc1ccc(OC)cc1 (stereo not given in full) | -0.383 | -0.129 | 0.0545 | -0.599 (inactive) | -0.0269 | 0.0082 | -0.244 | 0.359 | -0.139 | 1.14 | -0.0218 | -0.71 | 0.0922 | 0.498 | -0.124 | -0.0478 | -0.343 | -0.394 | -0.002 | 0.215 |
| COC(=O)[C@@]1(Cc2ccc(F)cc2)[C@H]2c3cc(C(=O)N(C)C)n(CCc4ccc(O)c(OC)c4)c3C[C@H]2CN1C(=O)c1ccccc1 | 0.0736 | 2.29 | 0.884 | 0.655 (inactive) | 1.05 | 0.776 | 1.45 | 0.62 | 0.399 | 0.366 | 0.768 | 1.09 | 0.543 | 0.187 | -0.323 | 1.2 | 2.74 | 2.48 | 0.279 | 0.434 |
| COc1cc2c(cc1OC)CN(C(=O)[C@@H]1[C@H]3C(=O)O[C@H](c4ccccc4)[C@H](c4ccccc4)N3[C@H](c3ccc(OCCO)cc3)[C@@]13C(=O)Nc1ccc(C#CC4(O)CCCCCC4)cc13)CC2 | 1.21 | 0.7 | -0.386 | -1.38 (inactive) | 1.47 | 1.3 | 0.741 | 1.11 | 0.698 | 0.282 | 1.34 | -1.34 | 0.866 | 1.52 | -0.225 | 0.0596 | 0.0985 | -0.111 | 1.37 | 1.69 |
| C=C(COC)C(=O)CC[C@@H](OC(=O)c1cccnc1)c1ccc(OCCO)cc1 | 0.872 | 0.131 | 0.423 | -0.853 (inactive) | 1.55 | 0.328 | 0.338 | 0.847 | 0.922 | 1.26 | 0.757 | -2.9 | 0.659 | -0.299 | -0.804 | -0.0944 | -0.237 | 0.678 | 0.975 | 0.661 |
